# Measured values reported in PubChem BioAssay AID652208 (Broad Institute, 2013).
# Measured potencies and affinities stand elsewhere. Activity calls are given as the source filed them.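 Rule for the calls: active = Loss of cell signal with fitted half-effect dose at or below twice the top valid tested dose; inconclusive = Poor fit, or flat fit from -70 to -30 percent; inactive = Half-effect above limit, rising signal, or flat within 30 percent.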
# Assay: viability loss in HEK293T cells – cell-based, cherry-picks, cytotoxicity control for HIV Vif inhibitor project, dose response (AID 652208)
# Conditions: CellTiter-Glo luminescence, 24 h; series mostly up to 26 µM
row,Structure (SMILES),outcome
1,CCCn1c(=N)c(C(=O)NCc2ccc3c(c2)OCO3)cc2c(=O)n3cccc(C)c3nc21,inactive
2,Cc1c(NC(=O)CC(O)(C(F)(F)F)C(F)(F)F)c(=O)n(-c2ccccc2)n1C,inactive
3,Cc1ccc(-c2nn3c(C)nnc3c3ccccc23)cc1S(=O)(=O)NCc1ccccc1,inactive
4,COc1cc(-c2cnc3c(NC=O)cc(-c4ccccc4Cl)cn23)cc(OC)c1OC,inactive
5,COc1c(Br)cc(Br)cc1/C=C1/C(=O)N=C(N)N1C,inactive
6,CCc1cccc2cc3c(N)c(C(=O)Nc4ccc(S(=O)(=O)N5CCCC5)cc4)sc3nc12,inactive
7,CCOC(=O)Cc1csc(NC(=O)CSc2nnnn2-c2ccc(CC)cc2)n1,inactive
8,CN(Cc1ccccc1)C(=O)CCC1CCN(C(=O)c2ccco2)CC1,inactive
9,CCNC(=O)[C@H]1O[C@@H](n2cnc3c(N)nc(NCCc4ccc(CCC(=O)O)cc4)nc32)[C@H](O)[C@@H]1O,inactive
10,Cc1cccc(Nc2nc(-c3ccc(O)c(O)c3)cs2)n1,inactive
11,COc1ccc(CCNC(=O)[C@@H](NC(N)=O)C(C)C)cc1,inactive
12,CCOC(=O)C[C@@H](C#N)NC(=O)[C@@H]1CCCN1C(=O)[C@@H](NC(=O)c1ccc(N)c(Cl)c1)C(C)(C)C,inactive
13,c1ccc(-c2cn3nc(-c4ccccc4)c(-c4ccccc4)nc3n2)cc1,inactive
14,Cc1ccc(Nc2cc(=O)[nH]c(=O)[nH]2)cc1C,inactive
15,CCn1c(/C=C/c2ccc(F)cc2)nc2ccccc2c1=O,inactive
16,COc1ccc(S(=O)(=O)Nc2cc3c(C(C)=O)c(C)oc3c3ccccc23)cc1,inactive
17,CC(C)(C)NC(=O)CN(Cc1ccc(F)cc1)C(=O)Cn1nnc(-c2ccc(F)cc2)n1,inactive
18,O=C(CCCCCn1c(=S)[nH]c2ccc(N3CCOCC3)cc2c1=O)NCc1ccccc1Cl,inactive
19,O=C(NC1CCCc2ccccc21)c1ccccc1Br (configuration not stated),inactive

row,Structure (SMILES),outcome
1,COCCNCC(=O)Nc1nc(C)cs1,inactive
2,COc1ccc(OCCN2CCC(C(=O)NC(c3ccccn3)c3ccccc3OC)CC2)cc1 (configuration not stated),inactive
3,Cc1cc(NC(=O)CSc2nc3ccccc3c(=O)n2-c2ccccc2)no1,inactive
4,CCN(CC)C(=O)c1cccc(NC(=O)C2=COCCO2)c1,inactive
5,Cc1cccc2cc(CN(CC3CCCO3)C(=O)NC3CCCCC3)c(=O)[nH]c12 (configuration not stated),inactive
6,O=C(CCCCn1ccc(=O)[nH]c1=O)Nc1ccc(O)c(C(=O)O)c1,inactive
7,CCN1CCc2c(sc(N)c2C(N)=O)C1,inactive
8,CCC(C)C(=O)Nn1c(C2CC2)nc2cc(OC)c(OC)cc2c1=O (configuration not stated),inactive
9,CCOC(=O)Nc1ccc(NCc2ccc(F)cc2)nc1N,inactive
10,COc1cccc(NC(=O)CSc2nnc(Cc3ccc(OC)c(OC)c3)o2)c1,inactive
11,Cc1ccc(NC(=O)Cn2ncn3c(cc4ccccc43)c2=O)c(C)c1,inactive
12,Cc1cc(C)c(S(=O)(=O)N2CCN(S(=O)(=O)N3CCOCC3)CC2)c(C)c1,inactive
13,CC(C)C(=O)N=C1SC2CS(=O)(=O)CC2N1Cc1ccccc1 (configuration not stated),inactive
14,C/C=C/c1ccc(OCCNCc2ccccc2)c(OC)c1,inactive
15,CCn1c(CC(=O)Nc2ccccc2)nnc1SCC(=O)Nc1nnc(C)s1,inactive
16,CCOC(=O)C1CCCN(C(=O)c2cc(S(=O)(=O)N(C)C)ccc2N2CCCC2)C1 (configuration not stated),inactive
17,CN(C)c1ccc(/C=C2\SC(N3CCCCC3)=NC2=O)cc1,inactive
18,O=C1c2ccccc2C(Nc2ccc(S(=O)(=O)N3CCOCC3)cc2)N1c1ccccn1 (configuration not stated),inactive
